Results taken from the supplement of paper PMC10849652.
Targets with a hit are over-represented here; the source holds about 8,800 in all. About 0.5% of all pairs of compound and target were hits. A number with no mark means an inactive call.

Key:
Assay in all cases: log2 fold change, soluble protein after heating vs DMSO (PISA); higher = thermal stabilisation; K562 lysate, 10 uM; active = over 0.2 and 3.5 SD of the protein, either way, in both replicates (recomputed)
lapatinib = compound: CS(=O)(=O)CCNCc1ccc(-c2ccc3ncnc(Nc4ccc(OCc5cccc(F)c5)c(Cl)c4)c3c2)o1 [lapatinib]
Summary of the method: (§1)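 Pellets of K562 cells were dounce-homogenised in PBS pH 7.4 with 1 mM MgCl2, and the crude extract was held at 1 mg/mL protein for a 30 min treatment with 10 μM compound. Aliquots were heated for 3 min over 48°C-58°C and pooled before NP-40 was added to 0.5% at 4°C. The supernatant from 21,000xg for 90 min was quantified by TMTpro 16plex LC-MS/MS with channel sums equalised. Values are reported from duplicates as log-two fold change in thermal stability relative to solvent controls.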

pictilisib = compound: CS(=O)(=O)N1CCN(Cc2cc3nc(-c4cccc5[nH]ncc45)nc(N4CCOCC4)c3s2)CC1 [pictilisib]
Summary of the method: as §1

crizotinib = compound: C[C@@H](Oc1cc(-c2cnn(C3CCNCC3)c2)cnc1N)c1c(Cl)ccc(F)c1Cl [crizotinib]
Summary of the method: as §1

[1] = compound: C[C@H](C1=CC=C(C=C1)C(=O)NC2=C3C=CNC3=NC=C2)N
Summary of the method: as §1

duvelisib = compound: C[C@H](Nc1ncnc2nc[nH]c12)c1cc2cccc(Cl)c2c(=O)n1-c1ccccc1 [duvelisib]
Summary of the method: as §1

gandotinib = compound: Cc1cc(Nc2cc(CN3CCOCC3)c3nc(C)c(Cc4ccc(Cl)cc4F)n3n2)n[nH]1 [gandotinib]
Summary of the method: as §1

tozasertib = compound: Cc1cc(Nc2cc(N3CCN(C)CC3)nc(Sc3ccc(NC(=O)C4CC4)cc3)n2)n[nH]1 [tozasertib]
Summary of the method: as §1

doramapimod = compound: Cc1ccc(-n2nc(C(C)(C)C)cc2NC(=O)Nc2ccc(OCCN3CCOCC3)c3ccccc23)cc1 [doramapimod]
Summary of the method: as §1

bafetinib = compound: Cc1ccc(NC(=O)c2ccc(CN3CC[C@H](N(C)C)C3)c(C(F)(F)F)c2)cc1Nc1nccc(-c2cncnc2)n1 [bafetinib]
Summary of the method: as §1

[2] = compound: Cc1cccc(CC(=O)N2CCc3c2ccc(-c2cn(C)c4ncnc(N)c24)c3F)n1
Summary of the method: as §1

nilotinib = compound: Cc1cn(-c2cc(NC(=O)c3ccc(C)c(Nc4nccc(-c5cccnc5)n4)c3)cc(C(F)(F)F)c2)cn1 [nilotinib]
Summary of the method: as §1

[3] = compound: Cc1nc(Nc2n[nH]c3c2CN(C(=O)N[C@H](CN(C)C)c2ccccc2)C3(C)C)c2sccc2n1
Summary of the method: as §1

dasatinib = compound: Cc1nc(Nc2ncc(C(=O)Nc3c(C)cccc3Cl)s2)cc(N2CCN(CCO)CC2)n1 [dasatinib]
Summary of the method: as §1

[4] = compound: Cc1ncc(-c2ccnc(Nc3ccc(S(C)(=O)=O)cc3)n2)n1C(C)C
Summary of the method: as §1

[5] = compound: Cn1cc(-c2ccc3c(c2)CCN3C(=O)Cc2cccc(C(F)(F)F)c2)c2c(N)ncnc21
Summary of the method: as §1

quisinostat = compound: Cn1cc(CNCC2CCN(c3ncc(C(=O)NO)cn3)CC2)c2ccccc21 [quisinostat]
Summary of the method: as §1

tipifarnib = compound: Cn1cncc1[C@@](N)(c1ccc(Cl)cc1)c1ccc2c(c1)c(-c1cccc(Cl)c1)cc(=O)n2C [tipifarnib]
Summary of the method: as §1

[6] = compound: NC(=O)Nc1cc(-c2cccc(F)c2)sc1C(=O)N[C@H]1CCCNC1
Summary of the method: as §1

[7] = compound: NC(=O)c1cnc(N[C@@H]2CCCC[C@@H]2N)nc1Nc1cccc(-n2nccn2)c1
Summary of the method: as §1

[8] = compound: NC1(c2ccc(-c3nc4ccn5c(=O)[nH]nc5c4cc3-c3ccccc3)cc2)CCC1
Summary of the method: as §1

UniProt Q9UHD2, sequence (Q9UHD2 whole entry, looked up): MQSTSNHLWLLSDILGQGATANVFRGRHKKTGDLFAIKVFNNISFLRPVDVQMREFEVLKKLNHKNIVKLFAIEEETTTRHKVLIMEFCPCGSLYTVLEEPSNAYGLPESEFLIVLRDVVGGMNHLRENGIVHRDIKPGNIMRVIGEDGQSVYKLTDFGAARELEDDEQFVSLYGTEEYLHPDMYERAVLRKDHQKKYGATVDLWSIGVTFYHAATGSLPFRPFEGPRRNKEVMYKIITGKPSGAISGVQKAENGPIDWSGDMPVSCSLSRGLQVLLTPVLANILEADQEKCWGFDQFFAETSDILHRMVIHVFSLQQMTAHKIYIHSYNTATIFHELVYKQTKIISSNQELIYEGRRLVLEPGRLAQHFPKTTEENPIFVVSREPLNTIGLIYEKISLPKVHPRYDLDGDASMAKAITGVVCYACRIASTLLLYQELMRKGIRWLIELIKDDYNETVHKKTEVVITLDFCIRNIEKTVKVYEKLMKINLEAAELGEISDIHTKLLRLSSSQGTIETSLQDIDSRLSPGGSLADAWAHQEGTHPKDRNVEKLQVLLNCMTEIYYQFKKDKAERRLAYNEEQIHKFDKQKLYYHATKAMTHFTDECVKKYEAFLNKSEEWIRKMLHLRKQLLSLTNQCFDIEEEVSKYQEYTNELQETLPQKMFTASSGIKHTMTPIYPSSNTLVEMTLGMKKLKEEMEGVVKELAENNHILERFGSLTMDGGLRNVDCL
UniProt Q6PJ69, sequence (Q6PJ69 whole entry, looked up): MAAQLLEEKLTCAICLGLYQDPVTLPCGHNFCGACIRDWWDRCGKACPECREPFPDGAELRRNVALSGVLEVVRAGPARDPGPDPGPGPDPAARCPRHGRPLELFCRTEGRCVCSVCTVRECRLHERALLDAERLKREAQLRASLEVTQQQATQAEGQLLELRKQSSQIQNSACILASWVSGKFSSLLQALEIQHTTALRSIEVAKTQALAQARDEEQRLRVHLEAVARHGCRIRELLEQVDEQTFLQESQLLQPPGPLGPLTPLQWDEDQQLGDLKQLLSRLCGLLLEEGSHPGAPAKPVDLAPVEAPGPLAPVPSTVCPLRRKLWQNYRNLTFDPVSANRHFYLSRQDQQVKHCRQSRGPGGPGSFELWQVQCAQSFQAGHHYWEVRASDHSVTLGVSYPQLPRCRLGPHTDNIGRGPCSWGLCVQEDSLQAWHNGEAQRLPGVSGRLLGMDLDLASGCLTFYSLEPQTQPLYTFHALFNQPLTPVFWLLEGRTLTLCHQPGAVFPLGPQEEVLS
UniProt Q9BZV1, sequence (Q9BZV1 whole entry, looked up): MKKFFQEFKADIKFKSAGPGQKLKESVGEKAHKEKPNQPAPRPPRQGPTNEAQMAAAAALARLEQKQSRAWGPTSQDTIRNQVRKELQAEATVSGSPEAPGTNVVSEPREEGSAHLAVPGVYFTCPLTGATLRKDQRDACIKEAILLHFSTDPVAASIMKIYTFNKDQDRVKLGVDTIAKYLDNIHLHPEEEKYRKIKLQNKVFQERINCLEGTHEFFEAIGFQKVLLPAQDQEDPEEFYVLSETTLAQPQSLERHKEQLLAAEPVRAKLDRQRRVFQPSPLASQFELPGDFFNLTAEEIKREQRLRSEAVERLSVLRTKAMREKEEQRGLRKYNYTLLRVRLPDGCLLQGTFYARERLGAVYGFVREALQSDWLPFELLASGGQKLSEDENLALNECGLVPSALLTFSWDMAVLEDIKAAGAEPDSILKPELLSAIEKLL
UniProt Q8N511, sequence (Q8N511 whole entry, looked up): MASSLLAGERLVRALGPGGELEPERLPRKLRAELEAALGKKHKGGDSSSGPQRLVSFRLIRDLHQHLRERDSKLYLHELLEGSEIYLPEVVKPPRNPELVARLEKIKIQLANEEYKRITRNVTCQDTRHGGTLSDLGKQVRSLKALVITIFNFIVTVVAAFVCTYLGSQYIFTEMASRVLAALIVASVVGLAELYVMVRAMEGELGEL
UniProt Q9BUB7, sequence (Q9BUB7 whole entry, looked up): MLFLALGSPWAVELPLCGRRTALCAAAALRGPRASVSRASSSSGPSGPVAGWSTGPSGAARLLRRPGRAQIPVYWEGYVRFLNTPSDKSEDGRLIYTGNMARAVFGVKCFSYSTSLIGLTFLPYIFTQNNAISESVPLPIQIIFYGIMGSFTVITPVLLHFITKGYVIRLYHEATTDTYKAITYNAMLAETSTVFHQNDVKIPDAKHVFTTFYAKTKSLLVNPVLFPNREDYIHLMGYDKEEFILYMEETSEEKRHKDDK
UniProt P67936, sequence (P67936 whole entry, looked up): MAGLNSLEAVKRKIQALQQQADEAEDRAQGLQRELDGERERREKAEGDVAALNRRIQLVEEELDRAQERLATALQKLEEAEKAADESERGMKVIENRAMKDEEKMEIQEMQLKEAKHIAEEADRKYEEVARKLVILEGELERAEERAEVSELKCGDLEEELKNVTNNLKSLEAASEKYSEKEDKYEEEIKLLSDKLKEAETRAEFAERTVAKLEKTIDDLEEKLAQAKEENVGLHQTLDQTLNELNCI
UniProt P11441, sequence (P11441 whole entry, looked up): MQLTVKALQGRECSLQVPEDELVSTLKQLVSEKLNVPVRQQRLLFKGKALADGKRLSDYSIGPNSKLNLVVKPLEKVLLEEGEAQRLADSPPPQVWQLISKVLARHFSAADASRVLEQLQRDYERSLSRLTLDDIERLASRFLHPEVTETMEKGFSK
UniProt Q7Z3V4, sequence (Q7Z3V4 whole entry, looked up): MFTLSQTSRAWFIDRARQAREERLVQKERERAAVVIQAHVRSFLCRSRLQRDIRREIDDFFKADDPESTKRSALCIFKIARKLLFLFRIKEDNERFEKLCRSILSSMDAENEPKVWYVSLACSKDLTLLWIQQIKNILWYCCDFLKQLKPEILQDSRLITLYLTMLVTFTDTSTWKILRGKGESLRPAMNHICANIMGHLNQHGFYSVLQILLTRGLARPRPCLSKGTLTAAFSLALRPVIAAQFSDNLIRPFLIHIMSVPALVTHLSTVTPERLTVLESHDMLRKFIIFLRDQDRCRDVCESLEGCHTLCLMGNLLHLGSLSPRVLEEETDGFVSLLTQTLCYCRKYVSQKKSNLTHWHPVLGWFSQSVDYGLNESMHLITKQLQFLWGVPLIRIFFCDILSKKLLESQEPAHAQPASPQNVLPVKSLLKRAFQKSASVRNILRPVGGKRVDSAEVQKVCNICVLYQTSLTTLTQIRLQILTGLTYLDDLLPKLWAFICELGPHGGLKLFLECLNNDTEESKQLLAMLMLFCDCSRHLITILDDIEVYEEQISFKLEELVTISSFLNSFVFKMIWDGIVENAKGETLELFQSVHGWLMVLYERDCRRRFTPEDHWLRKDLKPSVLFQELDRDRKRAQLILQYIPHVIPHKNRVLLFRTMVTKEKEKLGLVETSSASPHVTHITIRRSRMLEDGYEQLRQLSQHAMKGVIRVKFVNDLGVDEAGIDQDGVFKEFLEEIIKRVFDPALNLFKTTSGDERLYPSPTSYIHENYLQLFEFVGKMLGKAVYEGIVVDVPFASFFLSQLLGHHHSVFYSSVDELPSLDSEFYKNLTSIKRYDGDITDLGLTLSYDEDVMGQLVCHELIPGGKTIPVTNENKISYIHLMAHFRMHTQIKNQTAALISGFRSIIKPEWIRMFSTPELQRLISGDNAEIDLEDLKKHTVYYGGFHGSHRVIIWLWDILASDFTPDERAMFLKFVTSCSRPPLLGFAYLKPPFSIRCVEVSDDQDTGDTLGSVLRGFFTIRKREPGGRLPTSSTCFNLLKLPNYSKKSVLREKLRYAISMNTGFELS
UniProt Q96K49, sequence (Q96K49 whole entry, looked up): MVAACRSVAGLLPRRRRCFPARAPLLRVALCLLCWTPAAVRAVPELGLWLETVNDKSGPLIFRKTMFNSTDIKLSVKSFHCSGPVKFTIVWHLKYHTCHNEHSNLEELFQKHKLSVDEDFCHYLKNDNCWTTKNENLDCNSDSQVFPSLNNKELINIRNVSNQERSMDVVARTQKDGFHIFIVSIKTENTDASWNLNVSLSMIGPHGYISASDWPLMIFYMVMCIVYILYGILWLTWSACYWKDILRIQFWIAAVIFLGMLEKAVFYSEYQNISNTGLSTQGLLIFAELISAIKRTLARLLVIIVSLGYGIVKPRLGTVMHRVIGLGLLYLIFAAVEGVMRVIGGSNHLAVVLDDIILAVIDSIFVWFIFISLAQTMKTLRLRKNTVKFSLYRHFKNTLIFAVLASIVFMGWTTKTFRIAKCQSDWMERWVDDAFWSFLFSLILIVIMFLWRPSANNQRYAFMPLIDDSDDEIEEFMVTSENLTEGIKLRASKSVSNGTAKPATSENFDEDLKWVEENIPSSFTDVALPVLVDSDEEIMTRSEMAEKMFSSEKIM
UniProt Q6NXR4, sequence (Q6NXR4 whole entry, looked up): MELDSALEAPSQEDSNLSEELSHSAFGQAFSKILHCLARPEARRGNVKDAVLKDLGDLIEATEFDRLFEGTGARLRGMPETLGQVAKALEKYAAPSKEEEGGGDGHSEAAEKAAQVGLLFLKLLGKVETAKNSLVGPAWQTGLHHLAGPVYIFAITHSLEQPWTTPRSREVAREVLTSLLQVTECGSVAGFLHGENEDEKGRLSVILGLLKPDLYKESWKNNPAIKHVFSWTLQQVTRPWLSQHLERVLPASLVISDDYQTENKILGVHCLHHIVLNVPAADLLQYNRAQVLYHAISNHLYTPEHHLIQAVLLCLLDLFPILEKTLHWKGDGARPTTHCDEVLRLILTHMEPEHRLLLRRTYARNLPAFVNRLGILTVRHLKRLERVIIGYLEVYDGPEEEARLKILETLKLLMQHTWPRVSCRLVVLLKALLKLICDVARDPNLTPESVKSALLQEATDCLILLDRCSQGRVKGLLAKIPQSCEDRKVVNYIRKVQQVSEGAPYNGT

Target | log2 fold change (lapatinib) | log2 fold change (pictilisib) | log2 fold change (crizotinib) | log2 fold change [1] | log2 fold change (duvelisib) | log2 fold change (gandotinib) | log2 fold change (tozasertib) | log2 fold change (doramapimod) | log2 fold change (bafetinib) | log2 fold change [2] | log2 fold change (nilotinib) | log2 fold change [3] | log2 fold change (dasatinib) | log2 fold change [4] | log2 fold change [5] | log2 fold change (quisinostat) | log2 fold change (tipifarnib) | log2 fold change [6] | log2 fold change [7] | log2 fold change [8]
UBE3B (UniProt Q7Z3V4) | -0.019 | 0.025 | -0.027 | -0.174 | 0.136 | -0.17 | -0.005 | 0.083 | -0.082 | 0.203 | 0.041 | -0.006 | 0.055 | -0.011 | 0.053 | -0.077 | -0.102 | 0.041 | 0.14 | -0.026
TBRG4 (UniProt Q969Z0) | -0.021 | -0.039 | -0.031 | 0.08 | 0.006 | -0.269 (active) | 0.038 | -0.012 | -0.029 | -0.021 | -0.016 | -0.03 | -0.035 | 0.007 | 0.059 | 0.004 | -0.006 | 0.038 | 0.022 | 0.019
TUBA1C (UniProt Q9BQE3) | 0.004 | -0.057 | -0.045 | -0.013 | -0.019 | 0.062 | -0.008 | -0.026 | 0.005 | 0.021 | -0.001 | 0.021 | -0.017 | 0.006 | 0.018 | -0.038 | -0.007 | 0.014 | -0.006 | -0.052
TBK1 (UniProt Q9UHD2) | 0.042 | 0.054 | 0.469 (active) | -0.059 | -0.046 | 0.342 | 0.314 | -0.024 | 0.007 | -0.044 | -0.003 | 0.618 (active) | 0.029 | 0.125 | 0.251 | -0.097 | -0.026 | 0.209 | 0.032 | -0.074
UBL4A (UniProt P11441) | -0.003 | -0.057 | 0.112 | 0.253 (active) | 0.007 | -0.157 | 0.076 | -0.029 | -0.044 | -0.06 | -0.005 | -0.013 | 0.052 | -0.037 | 0.036 | 0.157 | -0.024 | 0.02 | 0.007 | 0.016
TRMT10A (UniProt Q8TBZ6) | 0.042 | 0.083 | 0.031 | -0.041 | 0.001 | 0.02 | -0.047 | 0.001 | 0.012 | 0.059 | 0.008 | -0.027 | -0.07 | 0.019 | 0.013 | -0.028 | 0.005 | 0.01 | 0.028 | -0.01
TMEM199 (UniProt Q8N511) | -0.034 | -0.035 | 0.062 | -0.053 | 0.051 | 0.016 | 0.074 | -0.068 | -0.016 | 0.099 | 0.005 | 0.005 | -0.011 | 0.001 | 0.046 | 0.031 | 0.026 | 0 | 0.005 | 0.068
TRIM65 (UniProt Q6PJ69) | 0.028 | -0.035 | -0.046 | -0.06 | 0.072 | -0.102 | 0.042 | -0.02 | 0.034 | 0.088 | -0.025 | -0.008 | -0.059 | -0.021 | 0.005 | -0.016 | -0.004 | 0 | 0.08 | -0.017
TPM4 (UniProt P67936) | -0.002 | -0.043 | 0.003 | -0.001 | -0.021 | 0.039 | -0.098 | -0.029 | -0.055 | -0.018 | 0.028 | -0.068 | 0.058 | -0.028 | -0.01 | 0 | -0.004 | -0.054 | 0.007 | -0.029
TMEM87B (UniProt Q96K49) | -0.044 | 0.147 | -0.017 | 0.004 | 0.039 | -0.077 | 0.068 | 0.026 | 0.126 | 0 | 0.008 | 0.086 | -0.006 | -0.02 | 0.023 | -0.012 | -0.011 | -0.016 | -0.019 | -0.048
TTI2 (UniProt Q6NXR4) | -0.033 | -0.033 | -0.016 | -0.032 | -0.018 | -0.023 | 0.004 | -0.023 | -0.017 | 0.082 | 0.022 | 0.029 | -0.051 | 0.044 | 0.01 | -0.009 | -0.018 | -0.003 | 0.049 | -0.013
TMEM70 (UniProt Q9BUB7) | -0.002 | -0.012 | -0.082 | -0.304 (active) | 0.011 | 0.057 | -0.014 | 0.092 | -0.038 | 0.138 | -0.05 | -0.046 | -0.065 | 0.023 | -0.003 | -0.206 | -0.007 | 0.02 | 0.009 | -0.001
UBXN6 (UniProt Q9BZV1) | -0.075 | -0.048 | 0.004 | -0.014 | -0.028 | -0.018 | 0.008 | 0.017 | 0.033 | -0.023 | -0.033 | 0.042 | 0.017 | -0.065 | 0.046 | 0.028 | 0.016 | 0.013 | 0.068 | -0.013
TDRD3 isoform 3 (UniProt Q9H7E2) | 0.005 | -0.038 | 0.024 | 0.127 | -0.02 | -0.068 | 0.034 | -0.151 | 0.093 | 0.01 | 0.261 | -0.04 | 0.033 | 0.17 | 0.01 | -0.023 | -0.152 | 0.042 | 0.014 | 0.064
TDRKH (UniProt Q9Y2W6) | -0.069 | -0.036 | -0.083 | -0.061 | -0.028 | 0.062 | 0.081 | -0.043 | 0.02 | 0.074 | -0.01 | -0.077 | -0.059 | 0.018 | 0.028 | -0.087 | -0.048 | 0.041 | 0.003 | 0.067
TUBGCP4 (UniProt Q9UGJ1) | -0.022 | 0.011 | -0.012 | -0.007 | 0.03 | -0.125 | -0.022 | -0.041 | -0.076 | 0.019 | -0.028 | 0.008 | -0.046 | 0.001 | 0.018 | -0.027 | 0.008 | 0.069 | 0.034 | 0.01
